From PubChem BioAssay (NCI) come the findings set out here.

Test systems include SK-MEL-2 melanoma; EKVX NSCLC; SN12C renal; UO-31 renal; TK-10 renal; ACHN renal; A498 renal; CCRF-CEM leukemia; MOLT-4 leukemia; SR leukemia; RPMI-8226 leukemia; OVCAR-8 ovarian; OVCAR-5 ovarian; OVCAR-4 ovarian; SK-OV-3 ovarian; IGROV1 ovarian; OVCAR-3 ovarian; HS 578T breast; NCI/ADR-RES ovarian.
Common to all, as to assay: NCI-60 one-dose screen, 48 h (100 = growth as untreated, 0 = no growth, -100 = all killed)
Holding throughout (details): 10 µM

Molecules are shown by their SMILES. The panel holds about 83,000 compounds, 20% with a hit somewhere; the sample as a whole holds those more often.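 In brief: 96-well plates, 48 h treatment, single concentration, percent growth endpoint.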 Values without a mark were called inactive. Active and inactive are the calls of the source. The calls were made as follows: active = growth percent below 10; inactive = the rest.

With `O=C(CN(C1CCCCC1)C1CCCCC1)Nc1ccc(S(=O)(=O)c2ccc(NC(=O)CN(C3CCCCC3)C3CCCCC3)cc2)cc1`, the growth was -35.4% (active) in the assay with SK-MEL-2 melanoma; -43.6% (active) in the assay with EKVX NSCLC; 30.6% in the assay with SN12C renal; 10.2% with UO-31 renal; 56.1% in the assay on TK-10 renal; -33% (active) in the assay with ACHN renal. Further, the growth in the assay on A498 renal was 89.4%; in the assay with CCRF-CEM leukemia it was -59.7% (active); with MOLT-4 leukemia, -25.2% (active); in the assay on SR leukemia it was -51.4% (active); in the assay with RPMI-8226 leukemia it was -66.9% (active); with OVCAR-8 ovarian, 3.23% (active). Also, the growth in the assay with OVCAR-5 ovarian is -54.8% (active); in the assay with OVCAR-4 ovarian, -72.6% (active); with SK-OV-3 ovarian, 76.6%; in the assay on IGROV1 ovarian, -52.3% (active); in the assay with OVCAR-3 ovarian, -85.2% (active); in the assay with HS 578T breast it was 33.9%. The growth in the assay on NCI/ADR-RES ovarian is 4.04% (active).

As for `CCCCCCCCCCOC(c1ccccc1)c1ccccc1`, the growth in the assay with SK-MEL-2 melanoma was 73.5%; with EKVX NSCLC, 90.4%; in the assay on SN12C renal, 102%; in the assay with UO-31 renal, 75.6%; in the assay on TK-10 renal it was 85.1%; in the assay with ACHN renal, 88.8%. For the same compound, the growth in the assay with A498 renal is 109%; in the assay with CCRF-CEM leukemia, 93.7%; with MOLT-4 leukemia, 84.5%; in the assay with SR leukemia, 93.7%; in the assay on RPMI-8226 leukemia, 96%; in the assay on OVCAR-8 ovarian, 103%. For the same compound, the growth with OVCAR-5 ovarian was 88.7%; in the assay on OVCAR-4 ovarian, 99.8%; with SK-OV-3 ovarian, 96.6%; in the assay with IGROV1 ovarian, 73.7%; in the assay with OVCAR-3 ovarian it was 99.5%; with HS 578T breast, 99.7%. Further, the growth in the assay with NCI/ADR-RES ovarian was 86.1%.

For the compound `CCN(CC)CCNc1ccc(C)c2sc3cc(Cl)ccc3c(=O)c12`, the growth in the assay on SK-MEL-2 melanoma is 36.5%; with EKVX NSCLC, 71.3%; with SN12C renal it was 35.6%; with UO-31 renal, 26.9%; with TK-10 renal it was 50.6%; with ACHN renal, 28.1%. For the same compound, the growth was 53.5% in the assay with A498 renal; 11.6% in the assay with CCRF-CEM leukemia; 1.35% (active) with MOLT-4 leukemia; -30.4% (active) with SR leukemia; -4.34% (active) with RPMI-8226 leukemia; 45.9% with OVCAR-8 ovarian. For the same compound, the growth in the assay on OVCAR-5 ovarian was 64.3%; with OVCAR-4 ovarian it was 52.1%; with SK-OV-3 ovarian, 64.2%; in the assay with IGROV1 ovarian it was 20.4%; in the assay with OVCAR-3 ovarian it was 59.1%; in the assay with HS 578T breast, 43.3%. Also, the growth with NCI/ADR-RES ovarian is 51.1%.

Take `NNC(=O)Oc1c(Cl)cc(Cl)cc1[N+](=O)[O-]`: the growth in the assay on SK-MEL-2 melanoma is 103%; in the assay on EKVX NSCLC it was 105%; with SN12C renal it was 111%; in the assay on UO-31 renal, 87.4%; in the assay with TK-10 renal it was 94.1%; in the assay with ACHN renal, 106%. Moreover, the growth is 118% in the assay with A498 renal; 100% in the assay on CCRF-CEM leukemia; 97.6% with MOLT-4 leukemia; 87.5% in the assay with SR leukemia; 105% with RPMI-8226 leukemia; 109% in the assay on OVCAR-8 ovarian. Moreover, the growth with OVCAR-5 ovarian was 104%; in the assay on OVCAR-4 ovarian it was 113%; with SK-OV-3 ovarian, 102%; in the assay on IGROV1 ovarian it was 101%; in the assay on OVCAR-3 ovarian, 107%; in the assay with HS 578T breast it was 104%. In addition, in the assay on NCI/ADR-RES ovarian, the growth is 101%.

On to `CCN(CC)CC(=O)N(CC)c1ccc(C)c(Cl)c1`, for which the growth with SK-MEL-2 melanoma was 99.5%; in the assay on EKVX NSCLC, 105%; in the assay with SN12C renal it was 101%; in the assay on UO-31 renal it was 90.7%; in the assay with TK-10 renal it was 93.6%; in the assay on ACHN renal, 117%. For the same compound, the growth in the assay with A498 renal was 86.8%; in the assay with CCRF-CEM leukemia it was 93.8%; in the assay with MOLT-4 leukemia, 65.1%; in the assay with SR leukemia, 82.3%; in the assay on RPMI-8226 leukemia, 97.2%; in the assay on OVCAR-8 ovarian it was 94.4%. Also, the growth is 104% in the assay with OVCAR-5 ovarian; 107% in the assay on OVCAR-4 ovarian; 93.1% in the assay on SK-OV-3 ovarian; 101% in the assay on IGROV1 ovarian; 102% in the assay on OVCAR-3 ovarian; 100% with HS 578T breast. Further, the growth in the assay on NCI/ADR-RES ovarian is 102%.

As to `CC(C)CCN(CCC(C)C)CC(=O)Nc1ccc(S(=O)(=O)c2ccc(NC(=O)CN(CCC(C)C)CCC(C)C)cc2)cc1`, the growth is 65.4% in the assay with SK-MEL-2 melanoma; 83.1% in the assay with EKVX NSCLC; 74.6% in the assay with SN12C renal; 63.3% in the assay with UO-31 renal; 96.4% with TK-10 renal; 69.7% in the assay with ACHN renal. The growth is 97.1% with A498 renal; 2% (active) in the assay with CCRF-CEM leukemia; 2.75% (active) in the assay on MOLT-4 leukemia; 3.98% (active) in the assay with SR leukemia; -22.4% (active) with RPMI-8226 leukemia; 21.8% with OVCAR-8 ovarian. Also, the growth in the assay on OVCAR-5 ovarian was 54.3%; in the assay with OVCAR-4 ovarian, 73.7%; in the assay with SK-OV-3 ovarian it was 84.3%; in the assay on IGROV1 ovarian, 12.1%; with OVCAR-3 ovarian, 22.7%; in the assay with HS 578T breast, 65.3%. Besides, the growth in the assay with NCI/ADR-RES ovarian is 59.3%.

With `CCOS(=O)(=O)c1c(C(C)C)cc(C(C)C)cc1C(C)C`, the growth is 96.9% with SK-MEL-2 melanoma; 97.8% in the assay with EKVX NSCLC; 98.3% in the assay on SN12C renal; 92.2% in the assay on UO-31 renal; 95.1% with TK-10 renal; 104% in the assay with ACHN renal. In addition, the growth is 117% in the assay on A498 renal; 121% in the assay on CCRF-CEM leukemia; 97.6% with MOLT-4 leukemia; 85.1% with SR leukemia; 119% in the assay on RPMI-8226 leukemia; 103% in the assay on OVCAR-8 ovarian. Also, the growth in the assay with OVCAR-5 ovarian is 90.6%; in the assay with OVCAR-4 ovarian, 120%; with SK-OV-3 ovarian, 108%; in the assay with IGROV1 ovarian it was 93.5%; with OVCAR-3 ovarian it was 103%; in the assay with HS 578T breast, 103%. The growth with NCI/ADR-RES ovarian is 103%.

`O=C(Nc1ccc2c(O)cc(S(=O)(=O)O)cc2c1)c1ccc([N+](=O)[O-])cc1`: the growth in the assay on SK-MEL-2 melanoma was 102%; in the assay on EKVX NSCLC it was 93.7%; in the assay on SN12C renal, 98.8%; with UO-31 renal it was 91.4%; with TK-10 renal it was 102%; in the assay with ACHN renal, 107%. For the same compound, the growth was 97.9% with A498 renal; 88.5% in the assay with CCRF-CEM leukemia; 63.7% in the assay with MOLT-4 leukemia; 60.9% in the assay with SR leukemia; 92.9% with RPMI-8226 leukemia; 88.9% with OVCAR-8 ovarian. For the same compound, the growth in the assay with OVCAR-5 ovarian is 101%; in the assay on OVCAR-4 ovarian, 103%; in the assay on SK-OV-3 ovarian, 82.7%; in the assay on IGROV1 ovarian it was 102%; with OVCAR-3 ovarian it was 104%; in the assay on HS 578T breast it was 103%. In addition, the growth in the assay with NCI/ADR-RES ovarian is 100%.
